Test results published in PubChem BioAssay AID493152 (Sanford-Burnham Center for Chemical Genomics, 2011).
This is one part of the list. The source made the active and inactive calls.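 How the source made its calls: active means inhibition reaching a set limit in any replicate at 20 µM, the limit being 80% of the first screen's; inactive means the rest.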

Target: DNA dC->dU-editing enzyme APOBEC-3G (Homo sapiens) (UniProt Q9HC16)
Assay: APOBEC3G deaminase inhibitor retest, confirmation, biochemical, fluorescence, single-stranded DNA substrate, single concentration (AID 493152)
Settings: recombinant A3G ssDNA deaminase, UDG/FAM-TAMRA fluorescence; at 20 µM; active compounds read high

Chain of DNA dC->dU-editing enzyme APOBEC-3G (Homo sapiens) (Q9HC16 whole entry, looked up): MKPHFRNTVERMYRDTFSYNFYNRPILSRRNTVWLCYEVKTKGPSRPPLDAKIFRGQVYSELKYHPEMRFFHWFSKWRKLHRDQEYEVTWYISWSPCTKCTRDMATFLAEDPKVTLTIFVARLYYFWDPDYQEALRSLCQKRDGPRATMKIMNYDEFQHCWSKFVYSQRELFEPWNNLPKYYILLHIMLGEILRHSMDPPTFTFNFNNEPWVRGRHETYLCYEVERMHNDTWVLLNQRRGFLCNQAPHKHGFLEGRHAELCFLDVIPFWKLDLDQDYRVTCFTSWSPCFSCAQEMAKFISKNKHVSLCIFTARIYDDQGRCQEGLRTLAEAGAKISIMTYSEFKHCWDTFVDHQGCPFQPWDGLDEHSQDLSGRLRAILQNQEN

Q: How did the inhibition turn out when COC(=O)N(c1ccc(OC)cc1)P1(=S)OCCC(C)O1 (stereo unspecified) was run?
A: 42.1% (active)
